# Test results from PubChem BioAssay (NCATS).
# Several values for one entry are separate records, joined by “and”; a condition that tells them apart may be missing. Identical values can stand only once. Records with an inconclusive call do not appear. Entries that show only a call come without a potency. Activity calls are given as the source filed them. Unless noted, the call rests on the fitted dose curve; in most records, active means well fitted curve in the direction sought with a large enough effect; inconclusive means small, poorly fitted or top-dose-only effect, or another doubt; inactive means no such curve, though single readings can be large; an effect the other way counts as inactive or inconclusive.
# Key:
# [1] = Cell Viability - SK-N-SH (AID 435; calls by dose curve;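 further: potency means the concentration at half of the fitted maximal effect; compound exposure lasted 40 h at 37 °C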); settings: SK-N-SH neuroblastoma cell viability qHTS
# Outline: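 CellTiter-Glo ATP luminescence, 20 min RT read; cells pre-plated 5 hr, compound 40 hr at 37 °C, 1500 cells/well, complete medium. Normalized DMSO = 0, 100 uM tamoxifen = 100% inhibition; Hill-fit AC50.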
# [2] = Cell Viability - N2a (AID 540); settings: N2a mouse neuroblastoma cell viability; at 92.2 µM (top of the series); further: nearly all actives have a fitted effect of over 45% in size
# Outline: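 Mouse neuroblastoma N2a cells, 1500/well, exposed to compounds 40 h at 37 °C in complete medium. Viability measured as cellular ATP by CellTiter-Glo luminescence; AC50 from Hill fits of concentration-response.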
# [3] = Cell Viability - SH-SY5Y (AID 544); settings: SH-SY5Y neuroblastoma cell viability; viability change, negative = cytotoxic: at 92.2 µM (top of the series); further: nearly all actives have a fitted effect of over 55% in size
# Outline: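 SH-SY5Y human neuroblastoma cells (1500/well) incubated 5 h, then compound-treated 40 h at 37 °C in complete medium. Viability read as intracellular ATP by CellTiter-Glo luminescence after 20 min; AC50 from Hill-equation fits of qHTS concentration-response.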
# [4] = Cellular Toxicity (caspase-3) HepG2 (AID 654); settings: HepG2 caspase-3 activation, luminescence, 0% = DMSO only, 100% = tamoxifen; series mostly up to 92.2 µM;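 further: cells exposed to compound for 16 hours before reading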
# Outline: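 HepG2 cells (1500/well) were treated 16 h at 37 °C in complete medium, then caspase 3/7 activity was read by Caspase-Glo luminescence. Data were normalized to DMSO and 100 uM tamoxifen; AC50 came from Hill-equation fits of qHTS concentration-response.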
# [5] = Cellular Toxicity (caspase-3) Hek293 (AID 664); settings: HEK293 caspase-3 activation, DMSO = 0%, 100 µM tamoxifen = 100%; series mostly up to 92.2 µM;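 further: cells exposed to compound for 16 h at 37 °C before readout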
# Outline: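 HEK293 cells in complete medium treated 16 h at 37 °C, then Caspase-Glo 3/7 luminescence read after 20 min at room temperature. Normalized to DMSO and 100 uM tamoxifen; AC50 from Hill fit of concentration-response.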
# [6] = Cellular Toxicity (caspase-3) NIH 3T3 (AID 666); settings: NIH 3T3 caspase-3 activation, apoptosis/toxicity, 0% DMSO, 100% is 100 µM tamoxifen; series mostly up to 92.2 µM;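 further: caspase signal read after 16 h compound exposure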
# Outline: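 Mouse NIH 3T3 fibroblasts (1000/well) treated 16 h at 37 C; caspase-3/7 activity measured by Caspase-Glo 3/7 luminescence after 20 min. Normalized to DMSO and 100 uM tamoxifen; AC50 from Hill fits.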
# [7] = Cell Viability - LYMP1-002 - Assay at 16 hr (AID 948); settings: LYMP1-002 lymphoblastoid cell viability; series mostly up to 92.2 µM
# Outline: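 LYMP1-002 human lymphoblastoid cells, 2500/well; 5 hr 37 C; cpd 16 hr 37 C; CellTiter-Glo 30 min RT; luminescence (ATP). Concentration-response, Hill-fit AC50. Pos ctrl tetraoctylammonium bromide.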
# [8] = MultiTox-Fluor Cytotoxicity Assay - LYMP1-002 - Live Cells (AID 955); settings: LYMP1-002 lymphoblastoid live-cell protease fluorescence viability; series mostly up to 46.1 µM;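 further: cells exposed to compound for 16 hours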
# Outline: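 Human lymphoblastoid LYMP1-002 cells, 2500/well, treated 16 h at 37 C in complete medium. Live-cell protease activity via GF-AFC fluorescence (Ex/Em 405/510) after 60 min reagent incubation; AC50 from Hill fits.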
# [9] = MultiTox-Fluor Cytotoxicity Assay - LYMP1-003 - Live Cells (AID 962); settings: LYMP1-003 lymphoblastoid cells, MultiTox-Fluor live-cell protease fluorescence; series mostly up to 92.2 µM;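 further: cells exposed to compound for 16 hours at 37 °C; cytotoxic hits lower the live-cell protease signal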
# Outline: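 LYMP1-003 lymphoblastoid cells, 2500/well in complete medium, treated 16 h at 37 C; live-cell protease cleavage of GF-AFC read by fluorescence (Ex/Em 405/510) after 60 min reagent; AC50 from Hill fits of concentration-response.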
# [10] = Cell Viability - LYMP1-003 - Assay at 24 hr (AID 963); settings: LYMP1-003 lymphoblastoid cell viability; series mostly up to 92.2 µM
# Outline: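 Human lymphoblastoid LYMP1-003 cells, 2500/well, treated 24 h at 37 C in complete medium. Viability read as intracellular ATP by CellTiter-Glo luminescence after 30 min at room temperature; AC50 from Hill-equation fits of qHTS concentration-response.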
# [11] = Cell Viability - LYMP2-015 (AID 971); settings: LYMP2-015 lymphoblastoid cell viability; series mostly up to 92.2 µM; further: nearly all actives have a fitted effect of over 55% in size
# Outline: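 LYMP2-015 human lymphoblastoid cells (2500/well) in complete medium, compound-treated 24 h at 37 C; viability read as cellular ATP by CellTiter-Glo luminescence after 30 min at room temperature. AC50 from Hill-equation fits of qHTS concentration-response data.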
# [12] = Cell Viability - LYMP2-025 (AID 976); settings: LYMP2-025 lymphoblastoid cell viability; series mostly up to 92.2 µM
# Outline: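 Human lymphoblastoid LYMP2-025 cells, 2500/well, exposed 24 h at 37 C in complete medium in 1536-well qHTS. Viability as cellular ATP by CellTiter-Glo luminescence; AC50 from Hill fits of concentration-response data.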
# [13] = Cell Viability - LYMP2-002 (AID 977); settings: LYMP2-002 lymphoblastoid cell viability, qHTS; series mostly up to 92.2 µM;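 further: compound exposure lasted 24 h at 37 °C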
# Outline: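 Cytotoxicity is scored as concentration-dependent loss of cellular ATP in a human lymphoblastoid line after 24 hr compound treatment at 37 C. AC50 is obtained by modelling concentration-response data with the Hill equation.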
# [14] = Cell Viability - LYMP2-006 (AID 978); settings: LYMP2-006 lymphoblastoid cell viability, qHTS; series mostly up to 92.2 µM;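 further: cells exposed to compound for 24 hours; nearly all actives have a fitted effect of over 60% in size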
# Outline: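 qHTS, 1536-well; 2500 cells/well, 5 hr 37 C; cpd 24 hr 37 C; CellTiter-Glo 30 min RT; luminescence. Tetraoctylammonium bromide pos. ctrl. AC50 via Hill eqn.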
# [15] = Cell Viability - LYMP2-008 (AID 980); settings: LYMP2-008 lymphoblastoid cell viability, qHTS; series mostly up to 92.2 µM; further: nearly all actives have a fitted effect of over 60% in size
# Outline: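 LYMP2-008 lymphoblastoid cells (2500/well) plated 5 h, then treated 24 h at 37 C in complete medium. Viability read as intracellular ATP by CellTiter-Glo luminescence after 30 min at room temperature; AC50 from Hill fits.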
# [16] = Cell Viability - LYMP1-002 - Assay at 24 hr (AID 993); settings: LYMP1-002 lymphoblastoid cells viability; series mostly up to 92.2 µM
# Outline: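 Human lymphoblastoid LYMP1-002 cells (2500/well) treated 24 h at 37 °C; viability as intracellular ATP by CellTiter-Glo luminescence. Tetraoctylammonium bromide as positive control; AC50 from Hill-equation fits of qHTS concentration-response.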
# [17] = Cell Viability - LYMP1-002 - Assay at 40 hr (AID 994); settings: LYMP1-002 lymphoblastoid cell viability; series mostly up to 92.2 µM; further: nearly all actives have a fitted effect of over 60% in size
# Outline: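 LYMP1-002 human lymphoblastoid cells (2500/well, complete medium) were treated with compounds for 40 hr at 37 C. Intracellular ATP was measured by CellTiter-Glo luminescence, and AC50 values came from Hill-equation fits of concentration-response data; tetraoctylammonium bromide was the positive control.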
# [18] = qHTS assay for small molecule antagonists of retinoid X receptor alpha signaling (AID 588546; active means well fitted inhibition curve with a large enough effect in the signal ratio, with a control signal flat, not every such curve was filed as active; the % refers to the signal ratio;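 further: cells stimulated with 9-cis-retinoic acid as agonist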); settings: HEK293T RXRa-UAS-bla, beta-lactamase ratio, antagonist mode; measured here: W530 green channel, cytotoxicity proxy
# Outline: (§1)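 Beta-lactamase reporter inhibition, read as CCF4 fluorescence ratio (ex 405, em 460/530 nm) after 2 h at RT. HEK293T UAS-bla cells, 2500/well, were stimulated with 9-cis-RA at 500 or 100 nM final alongside test compound for 18 h at 37 C.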
# [19] = biological target: Retinoic acid receptor RXR-alpha (Homo sapiens) (UniProt P19793); experiment: as above; settings: HEK293T RXRa-UAS-bla, beta-lactamase ratio, antagonist mode
# Chain of Retinoic acid receptor RXR-alpha (Homo sapiens) (P19793 whole entry, looked up): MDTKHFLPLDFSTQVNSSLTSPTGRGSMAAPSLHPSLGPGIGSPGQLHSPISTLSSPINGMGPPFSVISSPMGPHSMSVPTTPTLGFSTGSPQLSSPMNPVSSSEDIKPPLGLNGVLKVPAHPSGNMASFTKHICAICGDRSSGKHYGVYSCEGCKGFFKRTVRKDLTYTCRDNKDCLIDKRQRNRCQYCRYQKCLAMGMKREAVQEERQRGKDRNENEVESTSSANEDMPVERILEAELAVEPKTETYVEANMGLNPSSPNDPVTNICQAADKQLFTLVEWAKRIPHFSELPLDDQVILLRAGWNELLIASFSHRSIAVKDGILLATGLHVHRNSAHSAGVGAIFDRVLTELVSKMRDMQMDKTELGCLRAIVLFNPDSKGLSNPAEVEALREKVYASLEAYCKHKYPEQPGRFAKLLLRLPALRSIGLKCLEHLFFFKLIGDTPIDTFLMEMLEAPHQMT
# Outline: as §1
# [20] = qHTS assay for small molecule agonists of the antioxidant response element (ARE) signaling pathway measured by Nrf2-dependant transcriptional activity (AID 720636; active means well fitted curve in the direction sought with a large enough effect in the repeat runs; an effect the other way counts as inactive or inconclusive;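 further: HepG2 cells with an ARE-driven luciferase reporter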); settings: ARE-luc HepG2, Nrf2 luciferase reporter, 16 h; series mostly up to 92.4 µM
# Outline: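 Nrf2-dependent transcription is measured in ARE-luc HepG2 cells: compound is applied for 16 hr at 37 C after a 6 hr attachment period, and luciferase activity is quantified by luminescence using ONE-Glo.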
SMILES,Potency [1],"activity change, negative = cytotoxicity [2]",Potency [3],outcome [4],outcome [5],outcome [6],Potency [7],outcome [8],Potency [9],Potency [10],Potency [11],Potency [12],Potency [13],Potency [14],Potency [15],Potency [16],Potency [17],max response [18],max response [19],outcome [20]
Oc1ccc(Cl)cc1Cl,> 92 µM (inactive),-5.05% (inactive),inactive,inactive,inactive,inactive,inactive,inactive,inactive,inactive,inactive,inactive,inactive,inactive,inactive,inactive,inactive,-7.11% and -14.1%,-2.36% (inactive) and -1.51% (inactive),inactive
O=[N+]([O-])c1ccc(Cl)c(Cl)c1,> 92 µM (inactive),-3.37% (inactive),inactive,inactive,inactive,inactive,inactive,inactive,inactive,inactive,inactive,inactive,inactive,inactive,inactive,inactive,inactive,-6.04%,7.29% (inactive),inactive
ClC(Cl)=C(Cl)Cl,> 92 µM (inactive),-8.38% (inactive) and -0.61% (inactive),inactive,inactive,inactive,inactive,inactive,inactive,inactive,inactive,inactive,inactive,inactive,inactive,inactive,inactive,inactive,-6.82% and -0.572%,2.53% (inactive) and 3.68% (inactive),inactive
CC(=O)[O-].CC(=O)[O-].O.O.O.[Pb+2],> 92 µM (inactive),13.3% (inactive) and 9.03% (inactive),inactive,inactive,inactive,inactive,inactive,inactive,inactive,inactive,inactive,inactive,inactive,inactive,inactive,inactive,inactive,-8.42% and -6.15%,27.2% (inactive) and 0.247% (inactive),inactive
CCCC(=O)Cl,> 92 µM (inactive),1.63% (inactive),inactive,inactive,inactive,inactive,inactive,inactive,inactive,inactive,inactive,inactive,inactive,inactive,inactive,inactive,inactive,-5.53%,15.7% (inactive),inactive
COc1ccc(N)cc1,> 92 µM (inactive),-29.2% (inactive) and -31.3% (inactive),inactive,inactive,inactive,inactive,inactive,inactive,inactive,inactive,inactive,inactive,inactive,inactive,inactive,inactive,inactive,0.204% and 7.89%,-1.34% (inactive) and 19.9% (inactive),inactive
